About 95 (0.3%) of roughly 33,000 compounds were called active.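 The calls were made as follows: active = inhibition above 40% in the primary screen; inactive = the rest.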 Only a selection was taken, and actives are over-represented in it overall.
Target: Coagulation factor XI (Homo sapiens) (UniProt P03951)
Test: human FXIa protease inhibitors, primary screen, biochemical, single compound per well (AID 687);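 also: 0% = enzyme without compound and 100% = blank wells lacking enzyme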
Conditions: purified human FXIa, fluorogenic AMC substrate cleavage; at 10 µM; active compounds read high

Chain of Coagulation factor XI (Homo sapiens) (P03951 19-387 limits assumed): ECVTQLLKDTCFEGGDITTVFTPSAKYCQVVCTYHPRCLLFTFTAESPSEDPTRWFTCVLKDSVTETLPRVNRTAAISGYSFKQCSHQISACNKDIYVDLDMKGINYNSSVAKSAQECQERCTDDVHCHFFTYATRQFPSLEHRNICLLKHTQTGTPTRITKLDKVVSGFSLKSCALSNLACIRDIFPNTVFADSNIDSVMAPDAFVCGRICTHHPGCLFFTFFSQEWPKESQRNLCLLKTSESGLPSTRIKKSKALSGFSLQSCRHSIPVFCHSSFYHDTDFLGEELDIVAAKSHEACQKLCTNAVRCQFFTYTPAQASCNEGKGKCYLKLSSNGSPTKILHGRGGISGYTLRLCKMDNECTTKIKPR
Chain of Coagulation factor XI (Homo sapiens) (P03951 388-625 limits assumed): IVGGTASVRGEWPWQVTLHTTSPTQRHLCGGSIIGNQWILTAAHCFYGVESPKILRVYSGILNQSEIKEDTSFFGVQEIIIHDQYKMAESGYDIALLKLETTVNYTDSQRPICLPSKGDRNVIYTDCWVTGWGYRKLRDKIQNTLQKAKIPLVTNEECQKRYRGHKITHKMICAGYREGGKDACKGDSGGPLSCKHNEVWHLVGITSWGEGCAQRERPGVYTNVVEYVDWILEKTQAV

Row | Structure (SMILES) | inhibition
1 | O=C(O)c1cc2ccccc2c(=O)s1 | 3.97% (inactive)
2 | Cc1cc(C(=O)OC(C)C(=O)Nc2cccc(S(=O)(=O)N3CCOCC3)c2)c(C)o1 (configuration not stated) | -5.93% (inactive)
3 | Cc1cccc(NC(=O)CN2C(=O)CNC2=O)c1 | 7.39% (inactive)
4 | Cc1ccc(C2(C(F)(F)F)N=C3Sc4cc(C)cc(C)c4N3C(=O)N2)cc1 (configuration not stated) | -3.09% (inactive)
5 | C=CCn1c(SCc2c(C)noc2C)nc2sc3c(c2c1=O)CCC(C)C3 (configuration not stated) | -0.06% (inactive)
6 | Cc1cc(C)nc(N2C(=O)CC(Cc3ccccc3)C2=O)n1 (configuration not stated) | -0.09% (inactive)
7 | CCOC(=O)c1cnc(SCC(=O)Nc2ccccc2C(=O)OC)nc1N | -1.2% (inactive)
8 | CCCCN1C(=O)CC(N2CCOCC2)C1=O (configuration not stated) | 4.69% (inactive)
9 | O=C(CCN1C(=O)c2ccccc2C1=O)Nc1cccc(F)c1 | 21.9% (inactive)
10 | CC(=O)Nc1ccc(NC(=O)CSCc2cnn(-c3ccccc3)c2-n2cccc2)cc1 | 6.64% (inactive)
11 | CCOc1ccc(C(=O)NCCCN2CCCC2=O)cc1 | -9.62% (inactive)
12 | CCC(=O)N(Cc1ccccc1)c1ccccn1 | -8.8% (inactive)
13 | COc1ccc(CN2CCn3ncc(C(=O)Nc4ccc(Cl)cc4Cl)c3C2=O)cc1 | 8.32% (inactive)
14 | CCCC(O)(c1ccc(OC)cc1)C(CN(C)C)c1ccccc1 (configuration not stated) | -1.37% (inactive)
15 | Cc1[nH]n(-c2ccc(Cl)cc2)c(=O)c1/C=N/n1c(C)nc2ccccc2c1=O | 4.91% (inactive)
16 | O=C1CSC(c2ccc(Cl)cc2)N1 (configuration not stated) | -2.99% (inactive)
17 | O=c1c2ccccc2nc2n1C1(CCCCC1)Cc1ccccc1-2 | -5.48% (inactive)
18 | CCc1nc(N2CCN(c3nc(C)cc(C)n3)CC2)c2oc3ccccc3c2n1 | -4.81% (inactive)
19 | CCOC(=O)c1c(C)nc2c(c1C)c(=O)oc1ccccc12 | 43.4% (active)
20 | Cc1ccsc1C(=O)OCC(=O)c1cc2ccccc2o1 | 3.48% (inactive)
21 | COc1ccc(C(=O)CSc2nccc(=O)[nH]2)cc1 | 4.89% (inactive)

Row | Structure (SMILES) | inhibition
22 | COc1ccc(NC(=S)N2N=CCC2c2ccccc2)cc1 (configuration not stated) | 0.63% (inactive)
23 | CCc1ccc(CNC(=O)C2CC(=O)N(CCc3ccc(C)cc3)C2)cc1 (configuration not stated) | 1.74% (inactive)
24 | Cc1ccc(-c2csc(NC(=O)c3cccs3)n2)cc1 | -11.7% (inactive)
25 | COc1ccc(-n2nc(C(=O)NCC(=O)Nc3cccc(C)n3)c3ccccc3c2=O)cc1 | -9.02% (inactive)
26 | C=CCn1c(N)cc(=O)nc1SCC(=O)Nc1cccc2ccccc12 | 9.45% (inactive)
27 | COn1c(=O)c(=O)n(OC)c2ccccc21 | 3.76% (inactive)
28 | COc1ccccc1CNS(=O)(=O)c1ccc(C)cc1 | -5.43% (inactive)
29 | Cc1cccc(C)c1NC(=O)CSc1nnc(-c2ccccc2)n1Cc1ccc2c(c1)OCO2 | 3.72% (inactive)
30 | COc1ccc2oc(=O)c(C(=O)N3CCCc4ccccc43)cc2c1 | 2.52% (inactive)
31 | O=C(NCCOc1ccccc1)c1ccccc1 | -5.53% (inactive)
32 | COC(=O)C(C(=O)Nc1cccc(C)n1)C1CCCCCC1 (configuration not stated) | -11.6% (inactive)
33 | CCOC(=O)c1ccc(COC(=O)c2cc(=O)[nH]c3ccccc23)o1 | 0.06% (inactive)
34 | Cc1ccc(-c2noc(CSc3nnc(-c4ccncc4)n3-c3ccc(F)cc3)n2)cc1 | 4.76% (inactive)
35 | COC(=O)C1CCN(CC(N)=O)CC1 | -11.2% (inactive)
36 | COc1ccc(CCN(C)CCN2C(=O)c3ccccc3C2=O)cc1OC | -0.63% (inactive)
37 | CCCNC(=O)NCc1ccc(N2CCCC2=O)cc1 | -4.89% (inactive)
38 | COc1ccccc1NC(=O)/C=C/C(N)=O | 4.44% (inactive)
39 | CCC(CC)C(=O)N1CC(=O)Nc2ccc(Br)cc2C1c1ccccc1 (configuration not stated) | -3.26% (inactive)
40 | COC(=O)/C(=C\Nc1ccccc1)NC(=O)c1ccc(Cl)cc1Cl | 7.22% (inactive)
41 | Cc1cc(C(=O)Nc2c(C)nn(Cc3ccccc3)c2C)on1 | 9.91% (inactive)
42 | Cn1nnnc1SCC(=O)N1CCN(C(c2ccccc2)c2ccccc2)CC1 | -3.99% (inactive)

Row | Structure (SMILES) | inhibition
43 | CCOc1c(Cl)cc(/C=N/O)cc1OC | -2.81% (inactive)
44 | Cc1ccc(S(=O)(=O)N2CCN(Cc3cccc(C)c3O)CC2)cc1 | -1.32% (inactive)
45 | O=C(c1ccco1)N1CCN(C(=O)C2CCCN(S(=O)(=O)c3cccc4nsnc34)C2)CC1 (configuration not stated) | -6.85% (inactive)
46 | COc1ccc(-n2cnc3cc(NCc4ccco4)ccc32)cc1 | 4.4% (inactive)
47 | CCOCc1nnc(NC(=O)CSc2ccc(C)cc2)s1 | -2.27% (inactive)
48 | CCC1(C)Cc2c(sc3nc(SC)nc(N)c23)CO1 (configuration not stated) | 14.2% (inactive)
49 | CC(C)(C)NC(=O)CN(Cc1cccs1)C(=O)CNS(=O)(=O)c1ccccc1 | -7.23% (inactive)
50 | CCOC(=O)C1=C(C)NC2=C(C(=O)CC(C)(C)C2)C1c1ccsc1 (configuration not stated) | 1.22% (inactive)
51 | COc1ccc(N(CC(=O)NC2CCCCC2)S(=O)(=O)c2c(C)[nH]c(=O)[nH]c2=O)cc1 | 8.86% (inactive)
52 | O=[N+]([O-])c1ccc(Oc2ccc(F)cc2Br)c2ccncc12 | -2.08% (inactive)
53 | C=C(C)CNC(=S)/N=c1\scc(C)n1CC | -6.03% (inactive)
54 | COC(=O)c1ccc(Sc2ccc(F)cc2)c(N)c1 | 1.93% (inactive)
55 | CC(C)(C)c1nc2ccccc2c(=O)n1N1C(=O)c2ccccc2C1=O | 2.66% (inactive)
56 | O=C(NCc1ccco1)C1(c2ccc(Cl)cc2)CCCC1 | -4.42% (inactive)
57 | Cc1ccc(OCCCC(=O)Nc2ccc(N3CCOCC3)cc2)cc1 | 3.13% (inactive)
58 | COc1ccccc1Nc1nc(N)nc(CN(C)C2CCCCC2)n1 | -1.79% (inactive)
59 | Cc1cccc(Cn2c(SCCO)nc3c2c(=O)n(C)c(=O)n3C)c1 | -5.34% (inactive)
60 | CCCOc1cccc(C(=O)Nc2nnn(CCC)n2)c1 | -6.61% (inactive)
61 | Cc1cc(C(F)(F)F)n2ncc(-c3ccccc3)c2n1 | -2.08% (inactive)
62 | COCCCNC(=O)C1CC(=O)N(CCc2ccccc2)C1 (configuration not stated) | 7.75% (inactive)
